Bioassay records deposited in PubChem BioAssay by several laboratories.
Compounds with a hit are over-represented: about 5.9% of the library has one in this group of screens.
Rtt109 Vps75: C. albicans Rtt109 histone acetyltransferase inhibition. 0.16% of 330,000 active. purified Rtt109/Vps75, ThioGlo CoA-SH fluorescence, 4 h. Q5AAJ8. inhibition, % at 34.9 µM;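 active = inhibition of at least 50% in every replicate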
ALR inh: human ALR oxidase inhibition via reduced H2O2; P55789; purified ALR, DTT oxidation, H2O2 HRP-luminol luminescence; inhibition, % (concentration not given with the values); 3.8% of 290,000 active; AID 485317;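 active = mean replicate inhibition above about 79%, with every replicate also reaching it, limit read from the data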
PRMT1 inh: PRMT1 (human) inhibition, primary screen. Q99873. 1.3% of 370,000 active. inhibition, % at 2.79 µM. recombinant PRMT1, activity-based probe fluorescence polarization;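 active = inhibition above about 21% made by adding two undisclosed values, limit read from the data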
LANA-H2A inh: blocks KSHV LANA binding to histone H2A/H2B. 0.6% of 320,000 active. cell-free LANA-H2A/H2B peptide, fluorescence polarization. inhibition, % (concentration not given with the values); in the data active = inhibition mostly above about 10%, no sharp cut-off; inactive = mostly below about 6.7%
Target sequence (Q9QR71 whole entry, looked up): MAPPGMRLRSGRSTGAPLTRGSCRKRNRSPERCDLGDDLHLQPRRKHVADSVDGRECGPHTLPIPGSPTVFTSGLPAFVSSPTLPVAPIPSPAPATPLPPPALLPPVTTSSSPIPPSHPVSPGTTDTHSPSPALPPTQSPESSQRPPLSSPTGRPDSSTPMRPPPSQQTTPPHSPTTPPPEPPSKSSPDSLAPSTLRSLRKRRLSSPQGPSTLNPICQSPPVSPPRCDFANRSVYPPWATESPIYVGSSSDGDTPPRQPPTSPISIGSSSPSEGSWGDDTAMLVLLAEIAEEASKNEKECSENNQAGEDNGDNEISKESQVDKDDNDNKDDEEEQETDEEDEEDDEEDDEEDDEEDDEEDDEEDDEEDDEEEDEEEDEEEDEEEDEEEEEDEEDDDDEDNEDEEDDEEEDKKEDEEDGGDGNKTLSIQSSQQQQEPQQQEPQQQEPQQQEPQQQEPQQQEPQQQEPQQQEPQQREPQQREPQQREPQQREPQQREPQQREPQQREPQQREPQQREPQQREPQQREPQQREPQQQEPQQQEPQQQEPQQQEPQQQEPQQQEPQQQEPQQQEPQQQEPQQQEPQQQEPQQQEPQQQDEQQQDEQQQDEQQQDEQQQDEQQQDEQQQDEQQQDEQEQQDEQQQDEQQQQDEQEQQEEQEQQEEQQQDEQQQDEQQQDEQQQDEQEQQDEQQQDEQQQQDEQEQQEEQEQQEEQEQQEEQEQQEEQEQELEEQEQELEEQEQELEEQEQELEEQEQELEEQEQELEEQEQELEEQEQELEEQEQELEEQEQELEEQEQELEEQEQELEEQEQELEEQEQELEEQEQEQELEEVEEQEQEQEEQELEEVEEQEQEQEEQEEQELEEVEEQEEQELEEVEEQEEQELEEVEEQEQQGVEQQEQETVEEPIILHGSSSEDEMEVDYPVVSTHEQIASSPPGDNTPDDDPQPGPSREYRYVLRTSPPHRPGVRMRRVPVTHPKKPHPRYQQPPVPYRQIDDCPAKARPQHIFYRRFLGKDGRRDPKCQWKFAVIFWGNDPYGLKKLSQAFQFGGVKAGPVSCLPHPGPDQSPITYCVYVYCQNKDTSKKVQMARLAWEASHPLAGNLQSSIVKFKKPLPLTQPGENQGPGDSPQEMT
ABHD5 PLIN5 PPI: blocks binding of human ABHD5 to perilipin-5. Q00G26+Q8WTS1. Split G. princeps luciferase complementation, luminescence, 4 h. AID 602281. 0.78% of 360,000 active. inhibition, % at 4 µM;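 active = inhibition above the mean inhibition across every tested compound plus 3 SD, cut at about 22% in these data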;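 note: 0% = DMSO only wells and the 100% control is not disclosed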
rCAG binder: binds r(CAG) RNA repeats; r(CAG) RNA repeat, TO-PRO-1 dye displacement fluorescence; inhibition, % at 3 µM; 1.3% of 370,000 active; AID 651821;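 active = inhibition above the plate cutoff, the mean of all test compounds on that plate plus 3 SD, cut at about 35% in these data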;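 note: 0% = DMSO alone and 100% = 100 µM mitoxantrone as full dye displacement; higher means more dye released from RNA so lower well fluorescence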
Numbers without * were called inactive; x = not tested or not shown.

SMILES	Rtt109 Vps75	ALR inh	PRMT1 inh	LANA-H2A inh	ABHD5 PLIN5 PPI	rCAG binder
O=[N+]([O-])c1cccc(-c2n[nH]c(=S)n2-c2ccc(Br)cc2)c1	4.1	94.8*	11.2	1.3	6.9	12.6
C=CCn1c(C)cc(C2=NNC(=NC(C)(C)C)SC2)c1C	19.1	98.8*	1.6	0.9	7.3	-2.0
Cc1onc(-c2ccccc2)c1C(=O)Nc1nnc(C(C)(C)C)s1	11.5	6.0	0.8	10.4*	-8.4	-3.7
COC(=O)C1CN(C2CCCC2)CCS(=O)(=O)N1Cc1cn(Cc2ccc(OC)cc2)nn1 (centres undefined)	x	x	-0.6	x	x	-0.6
O=C(Nc1nnc(SCc2cccnc2)s1)C1CC(=O)N(c2ccc(F)cc2)C1 (centres undefined)	-3.0	97.0*	6.1	7.9	2.1	15.2
COC(=O)C[C@@H]1CC[C@H]2[C@H](COc3ccc(NC(=O)C4CCC4)cc3C(=O)N2C)O1	x	x	-3.0	x	x	1.7
CCCS(=O)(=O)N1CCN=C1SCc1cccnc1	x	98.5*	5.0	5.9	2.1	0.8
COc1ccc(C(=O)NC2CCN(S(=O)(=O)c3ccccc3)CC2)cc1	-0.9	0.4	-1.7	0.3	0.3	0.8
COc1ccc(N2CCN(S(=O)(=O)c3cccc4cccnc34)CC2)cc1	-9.6	77.9*	1.9	4.0	6.4	1.7
CN1[C@H](Cc2ccccc2)COc2cc(N3CCCC3)ccc2S1(=O)=O	x	x	4.3	x	x	7.4
COc1ccc(C(=O)Nc2ccc(-c3ccc(C)o3)cc2)cc1S(=O)(=O)N1CCOCC1	-12.8	x	20.9	3.7	22.3*	12.9
Cc1ccc(NC(=O)CSCc2cc(=O)n3nc(C4CC4)sc3n2)cc1	-9.8	98.9*	5.9	1.8	-10.0	2.7
O=C(O)CSc1nnc(-c2ccncc2)n1-c1ccc(Cl)cc1	6.5	-17.7	-1.1	-3.1	8.7	-3.2
COc1ccc(-c2c3c(=O)n(C)c(=O)n(C)c3cn2-c2ccc(O)cc2)cc1	-5.8	89.1*	5.8	1.8	-4.9	-14.2
C=CCn1c(-c2sccc2C)n[nH]c1=S	-0.9	94.8*	-0.4	0.7	-0.8	-3.0
COc1ccc(CCNC(=O)COC(=O)CSc2ccc([N+](=O)[O-])cc2)cc1OC	0.6	x	-1.6	8.0	-4.4	3.3
C[C@@H]1CCN(C2CC2)S(=O)(=O)c2c(cccc2N2CCC[C@@H]2C)O1	x	x	6.6	x	x	5.4
COc1cc2c(cc1O)CCN(C(=O)CSc1nncn1C)[C@@H]2C	-6.8	81.7*	1.6	1.2	6.2	0.6
CN(CCCNC(=O)C1CCC(=O)N1Cc1ccc(F)cc1)c1ccccc1 (centres undefined)	5.7	98.6*	-1.2	0.1	-2.6	4.2
CC(C)n1c(NCc2ccc(N(C)C)cc2)nc2ccccc21	-2.6	92.7*	-2.1	2.8	7.3	31.2
CC1=C(C(N)=O)C(c2ccc(Br)cc2)n2nc(CCCO)nc2N1 (centres undefined)	-6.0	-7.0	-0.1	15.8*	6.0	-0.7
CCc1ccc(-c2nc(CSCC(=O)NCCCN3CCCC3=O)c(C)o2)cc1	1.3	99.2*	2.1	7.9	1.9	-6.7
NNc1nc2cc3c(cc2s1)OCCO3	1.8	99.2*	7.0	0.9	-9.5	20.3
COc1ccc2c(c1)[C@@]1(OCCC=C[C@H]1C)C(=O)N2CC1CC1	x	x	-3.4	x	x	0.3
CCC(c1nnnn1-c1ccc2c(c1)OCCO2)N1CCN(C/C=C/c2ccccc2)CC1 (centres undefined)	x	x	-2.9	x	5.0	0.4
SMILES	Rtt109 Vps75	ALR inh	PRMT1 inh	LANA-H2A inh	ABHD5 PLIN5 PPI	rCAG binder
COc1ccc2cnnc(SCC(=O)Nc3ccc(C(C)=O)cc3)c2c1OC	3.1	73.8	2.7	1.4	-0.1	0.8
Cc1ccccc1N1CCN(C(=S)c2ccc(-c3cccc([N+](=O)[O-])c3)o2)CC1	21.6	-6.4	4.0	-0.3	0.2	4.9
c1ccc(Oc2nc(N3CCOCC3)nc(N3CCOCC3)n2)cc1	3.4	88.2*	2.0	0.3	3.8	-1.4
C[C@H](O)[C@@H]1C(=O)N2CCc3ccc(-c4ccccc4)cc3[C@@H]2C[C@@H]1N(C)C(=O)c1ccco1	x	x	5.9	x	8.6	5.2
Cc1c(C(=O)NCc2cccs2)sc(=O)n1Cc1ccc(S(=O)(=O)N(C)C)cc1	x	x	1.9	x	3.1	1.9
O=c1[nH]c(=O)n(Cc2ccco2)c2c1C(C(F)(F)F)(C(F)(F)F)N=C(CCc1ccccc1)N2	-10.9	x	-2.1	-1.2	-1.1	-4.3
